Bioassay records: PubChem BioAssay, National Center for Advancing Translational Sciences (NCATS)
HCV inh: blocks hepatitis C virus; 340,000 compounds, 3.4% hits; AID 651820; Huh7.5.1 HCVcc-Cre infection, luciferase reporter, 44 h; Potency, µM (top dose mostly 41.8 µM), inactives show top-dose activity change, negative = inhibition, hits mostly inhibitors; also: potency is read from the fitted curve at half-maximal effect
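Antiviral activity was scored by luciferase reporter output from cells infected with HCVcc-Cre (~0.5 moi) in presence of compound, 44 h infection period, cells seeded 1,000/well 4 h prior.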
HCMV inh: human cytomegalovirus inhibition; HFF cells, HCMV-luciferase reporter, 72 h; active compounds read low; activity change, negative = inhibition, % at 57.5 µM; 410,000 compounds, 4.5% hits; AID 1259415; in the data active = activity change below about -60%; inconclusive = no clear call, values can overlap the other calls; inactive = above about -39%
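Two compound doses tested in HFFs infected with HCMV-luciferase, MOI 1 PFU/cell, 72 h at 37C. Lysate luminescence read with OneGlo; data normalized against buffer-only and 10uM Salinomycin inhibitor controls.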
AmpC no deterg: AmpC beta-lactamase inhibition without detergent; Potency, µM (series often up to 57.1 µM), without a hit: at the top dose activity change, negative = inhibition, actives largely listed as inhibitors; P00811; AmpC nitrocefin hydrolysis, absorbance 480 nm, 0.0001% Triton; AID 485341; 330,000 compounds, 0.52% hits;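 also: potency is read from the fitted curve at half-maximal effect; plate controls were no compound for no effect and no enzyme for full effect; nearly all actives have a fitted effect of over 20% in size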
Target sequence (P00811 whole entry, looked up): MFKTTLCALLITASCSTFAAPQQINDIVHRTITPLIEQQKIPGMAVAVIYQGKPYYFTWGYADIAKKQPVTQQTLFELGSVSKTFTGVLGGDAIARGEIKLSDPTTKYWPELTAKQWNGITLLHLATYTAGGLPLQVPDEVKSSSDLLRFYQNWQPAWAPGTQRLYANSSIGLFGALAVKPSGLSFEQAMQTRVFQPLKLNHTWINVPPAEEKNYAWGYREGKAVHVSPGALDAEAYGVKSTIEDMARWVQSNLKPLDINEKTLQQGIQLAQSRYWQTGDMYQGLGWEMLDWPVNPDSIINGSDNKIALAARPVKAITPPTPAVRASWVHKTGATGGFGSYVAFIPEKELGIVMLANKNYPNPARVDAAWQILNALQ
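AmpC (5.3 nM in the dispensed reagent) in 20 mM phosphate pH 7.0 with 0.01% (detergent screen) or 0.0001% Triton X-100 was preincubated with compounds for 15 min at room temperature. Nitrocefin was then added from an 800 uM solution, and hydrolysis was followed at 480 nm.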
AmpC inh detg: inhibitors of E. coli AmpC beta-lactamase with detergent | 370,000 compounds, 0.041% hits | AmpC hydrolysis of nitrocefin, absorbance 480 nm, 0.01% Triton | Potency, µM (titrated, usually from 114 µM), for the others: top-dose activity change, negative = inhibition, actives largely listed as inhibitors;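 also: potency is read from the fitted curve at half-maximal effect; 0% = no-compound wells and -100% = no-enzyme wells; nearly all actives have a fitted effect of over 25% in size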
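20 mM phosphate pH 7.0 + 0.01% (detergent screen) or 0.0001% Triton X-100; 5.3 nM AmpC reagent; cpd preinc 15 min RT; nitrocefin (800 uM stock) to start; A480 q20 s × 4 min; Activity was normalised to no-enzyme and no-compound control wells.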
FMDV inh: blocks foot and mouth disease virus. FMDV antiviral cell-based qHTS. Potency, µM (series often up to 57.9 µM), for the others: at the highest dose activity change, negative = inhibition, most hits filed as inhibitors. 410,000 compounds, 1.2% hits. AID 1159524; calls by dose curve; tested in HEK293T cells; also: read-out not given here; potency is read from the fitted curve at half-maximal effect; nearly all actives have a fitted effect of over 45% in size
Numbers without * were called inactive; ? = inconclusive; . = no result given; ! = not active in a repeat. Sampled rows, rich in hits. Any-hit rate of the full collection: about 7.3%. Unless noted, calls follow the shape of the dose curve; as a rule, active = well fitted curve in the direction sought with a large enough effect; inconclusive = small, poorly fitted or top-dose-only effect, or another doubt; inactive = no such curve, though single readings can be large; an effect the other way counts as inactive or inconclusive. Unless noted, % is scaled to controls: 0 for no effect and ±100 for the full control effect.

SMILES	HCV inh	HCMV inh	AmpC no deterg	AmpC inh detg	FMDV inh
CC(C)C[C@H]1CN([C@@H](Cc2ccc(O)cc2)CN2CCC[C@H]2CN2C(=O)C(=O)NC[C@@H]2Cc2ccccc2)C(=O)C(=O)N1CC1CCCCCC1	.	1	.	.	-6%
COc1cc(OC)cc(C(=O)Nc2ccc3nc4c(c(Nc5ccc(OC)c(OC)c5)c3c2)CCCC4)c1	.	-105*	.	-9%	?
COc1ccc(C2(c3ccc(OC)cc3)NC(=O)N(CC(=O)NCC(F)(F)F)C2=O)cc1	9%	-5	21%	-10%	14%
COc1cc(Nc2cc3c(cn2)nc(-c2ccco2)n3C)cc(OC)c1OC	.	11	.	.	.
CN(C)CCNC(=O)c1ccc2c(c1)NC(=O)c1ccccc1S2	8.9µM*	-11	1%	3%	-12%
O=C(NCCCN1CCOCC1)c1ccc2c(c1)N(Cc1c(F)cccc1Cl)C(=O)c1ccccc1S2	?	0	190%	-1%	?
COc1ccc(Cl)cc1N1CC(C(=O)Nc2nccs2)CC1=O (stereo not given)	?	-67*	.	-4%	-11%
c1coc(CNc2ncnc3nc[nH]c23)c1	?	-21	-17%	-10%	-30%
S=C(NCc1ccc(Cl)cc1)Nc1ccccc1	-29%	-66*	3%	?	13%
O=C(CSc1nc(=O)n(CCCN2CCOCC2)c2c1CCC2)Nc1cccc(F)c1	?	-38	92%	0%	-20%
CCC(C(=O)Nc1cc(Cl)c(OC)cc1OC)c1ccccc1 (stereo not given)	?	-18	-1%	-2%	-22%
NS(=O)(=O)c1ccc(Nc2nc(-c3cccc([N+](=O)[O-])c3)cs2)cc1	25µM*	?	-35%	3%	?
COn1c(C)c(C)c2c3nonc3ccc21	?	-65*	-13%	-1%	-3%
Cc1ccc(-c2cccc(CN3CCN(C4CCN(C(C)C)CC4)C(CCO)C3)c2)o1 (stereo not given)	5µM*	12	63%	-7%	-8%
COc1ccc(OC)c(CNS(=O)(=O)c2cc(-c3onc(C)c3C)ccc2C)c1	.	-4	.	1%	11%
CCCC(=O)Nc1ccc(C(=O)Nc2cccc(OC)c2)cc1	-22%	-74*	-14%	1%	46%
Cn1nnc(NC(=S)NC(=O)c2ccc3ccccc3c2)n1	.	-67*	.	.	49%
COc1ccc(-c2c[n+]3c4n2CCCCC4=C(c2ccccc2)C3)cc1	-27%	-102*	-2%	-3%	22µM*
CCOC(=O)c1ccc(Oc2cc(C)nc(Cl)n2)cc1	-3%	-7	-3%	2%	3%
CCOC(=O)Nc1nc(-c2ccccc2)c(C(=O)c2ccc(Cl)cc2)s1	?	-67*	-49%	?	-18%
CC(C)c1ccc(NC(=O)[C@H]2O[C@@H]3OC(C)(C)O[C@@H]3[C@H]3OC(C)(C)O[C@H]32)cc1	.	48	.	18%	6%
Cn1c(COc2ccc(Br)cc2)nnc1SC1CCc2ccccc2C1=O (stereo not given)	?	-1	-17%	-4%	32µM*
CCc1ccccc1NC(=O)CCNS(=O)(=O)c1ccc2c(c1)CCN2C(=O)C1CC1	.	-5	.	7%	-12%
CCOC(=O)Nc1nnc(-c2ccccc2OC)s1	?	?	-14%	2%	33%
O=C(CSc1c[nH]c2ccccc12)N1CCCc2ccccc21	-30%	1	18µM*	?	-12%
SMILES	HCV inh	HCMV inh	AmpC no deterg	AmpC inh detg	FMDV inh
Cn1nc(-c2ccc(N3CCCCC3)c(NC(=O)c3ccco3)c2)c2ccccc2c1=O	7.1µM*!	-29	-13%	1%	0%
NC(=O)c1ccsc1NC(=O)c1nc(-c2ccccc2)n(-c2ccccc2)n1	?	-38	4µM*	-8%	-29%
Cc1ccc(C)c(NC(=O)C(=O)NCCc2csc3nc(-c4ccccc4C)nn23)c1	.	-68*	.	3%	22µM*
O=[N+]([O-])c1ccc(O)c2cccnc12	?	-10	-20%	3%	-13%
CCCC(=O)Nc1ccc(Cl)c(NC(=O)CC)c1	-13%	2	-13%	-12%	-7%
Cc1cc(C)cc(NC(=O)CN(C)S(=O)(=O)c2ccc3c(c2)CCC(=O)N3)c1	.	9	.	18%	-4%
O=C(Nc1nnc(-c2ccccc2)s1)c1ccc(F)cc1	?	-1	-28%	-4%	28%
Cc1nc2ccccc2nc1CN1CCOc2ccc(C(C)(O)COc3ccccc3)cc2C1 (stereo not given)	.	.	.	.	3%
COc1ccc(NC(=S)NC(=O)/C=C/c2ccco2)cc1	-23%	9	16µM*	8%	55%
C[C@@H]1CN([C@H](C)CO)C(=O)CCCn2cc(nn2)CO[C@H]1CN(C)C(=O)OCc1ccccc1	.	-8	.	.	-15%
Cc1cc(C)cc(SCc2noc(C(=O)NCCCN3CCOCC3)c2C(=O)NCCCN2CCOCC2)c1	1µM*	-29	212%	-3%	-5%
Cc1cc(C)cc(NC(=O)CN2C(=O)CSc3ccc(S(=O)(=O)N(C)C)cc32)c1	.	5	.	2%	-4%
CN(CC(=O)Nc1cccc(S(=O)(=O)N2CCCC2)c1)CC(=O)Nc1ccc(F)c(F)c1F	?	-12	.	.	-21%
COc1ccc(CCN2CC(C(=O)N(C)C3CCOCC3)CCC2=O)cc1 (stereo not given)	7%	39	3%	0%	-1%
O=C(O)Cn1c(CCS(=O)(=O)c2ccc(Br)cc2)nc2ccccc21	21%	-13	-15%	-15%	-1%
COC1=Nc2ccccc2N2CCN=C12	.	23	.	.	-3%
CC(C)(C)c1ccccc1NC(=O)Nc1nc(C(N)Cc2ccc(F)cc2)cs1 (stereo not given)	.	50	.	.	?
NC(=O)c1ccccc1OCC(=O)N1CCC(Cc2ccccc2)CC1	8.9µM*	-68*	-13%	-5%	32µM*
O=C1CCN(Cc2cccc(C(F)(F)F)c2)CCN1Cc1ccccn1	.	.	.	.	-11%
CCn1nnc2cc(C(=O)Nc3cccc(C)c3C)ccc21	.	-7	.	4%	15%
O=C(CC[C@H]1O[C@@H](n2ccc(=O)[nH]c2=O)[C@H](O)[C@@H]1O)NCCN1CCOCC1	.	28	.	.	-7%
CC(C)(C)c1ccc(S(=O)(=O)CC(O)CSc2nc3c(cc2C#N)CCCC3)cc1 (stereo not given)	10%	81	-22%	9%	11%
CCCn1c2ccccc2c2nc3ccccc3nc21	?	-17	32%	?	-21%
